Among all 4,800 compounds or so, about 420 (8.8%) showed an effect of 50% or more. For the sample, strong results were picked, then their nearest neighbours and some compounds at random.

Here are results for 109 molecules from ChEMBL document CHEMBL4888484, “Replenishing the malaria drug discovery pipeline: Screening and hit evaluation of the MMV Hit Generation Library 1 (HGL1) against asexual blood stage Plasmodium falciparum ,using a nano luciferase reporter read-out” (2022).

This assay deals with Plasmodium falciparum. Kind of assay: Confirmatory screen in NF54 nanoGlo assay, in single point, at 2uM, 72h. In kind it is functional, Erythrocyte. Particulars: timepoint 72 hour.
What is called % Inhibition is the change of the read-out against control, counted positive when it falls. As to `c1ccc(CC2=NCCc3ccccc32)cc1`, the “% Inhibition” value came to 65%.
Regarding `O=C(CCC(=O)c1ccc(F)cc1F)NS(=O)(=O)c1cccnc1`, the “% Inhibition” value is -4%.
In the case of `COC(=O)CN(C(C)C)S(=O)(=O)c1cc(Cl)cc(Cl)c1`, the “% Inhibition” value is given as 3%.
Consider `CCCc1ccc(Cl)c(S(=O)(=O)Nc2nnc(C3CC3)o2)c1`, for which the “% Inhibition” value is on record as 2%.
With `Cc1nn(C)c(C)c1S(=O)(=O)N1CCCN(c2ccc(F)c(F)c2)CC1` the figure was 3%; with `Cc1oc(-c2ccn[nH]2)cc1S(=O)(=O)Nc1cccc(Cl)c1`, 52%.
The result for `COc1cccc(Cn2c(=O)c3sccc3n(CC(=O)Nc3ccc4c(c3)OCO4)c2=O)c1` reads 10%; that for `CCC[C@@]1(C)C(=O)NCCN1Cc1nnc(-c2ccc(Cl)cc2)n1C`, -10%.
With `c1ccc(-c2noc(-c3ccc(NC4CCCCC4)nn3)n2)cc1` the figure was 55%.
Regarding `CCOC(=O)c1cc(NC(=O)C(C)(C)NC(=O)OC(C)(C)C)c(F)cc1C`, the “% Inhibition” value is given as -2%.
The result for `COc1ccc(-c2c(C)nn3c(N4CCC(C(=O)NC5CC5)CC4)cc(C)nc23)cc1OC` reads 37%; that for `CCCOc1ccc(Nc2cc(C)nc3ccc(Cl)cc23)cc1`, 42%.
On to `CC(=O)c1cccc(NC(=O)[C@@]23CCC(=O)N2c2ccccc2C(=O)N3C)c1`, for which the “% Inhibition” value is listed as 76%.
With `Cc1nc([C@H](C)NC(=O)c2ccc(S(C)(=O)=O)cc2)cs1` the figure was 3%; with `COc1cc2c(cc1OC)[C@@H](NC(=O)c1cnc(C3(C)OCCO3)s1)CCCC2`, 50%; with `Cc1ncccc1C(=O)NCCc1csc(-c2ccccc2)n1`, -11%.
In the case of `Cc1ccc(-c2nc3ncccn3c2Nc2ccc3c(c2)OCCO3)o1`, the “% Inhibition” value is given as -8%.
The result for `N#Cc1cnc(NC2CC3CCC2C3)cn1` (centres undefined) reads -8%; that for `CCNC(=O)C1Cc2ccc(OC)cc2N2CCN(c3ccc(OC)cc3)CC12` (centres undefined), 2%.
With `O=C(c1ccoc1)N1CCC[C@H](C(=O)N2CCN(C(c3ccccc3)c3ccccc3)CC2)C1` the figure was -1%; with `N#Cc1cc(N2CCc3ccccc3C2)nc2ccccc12`, 2%.
The result for `c1ccc2c(c1)ccc1oc(-c3ccn[nH]3)cc12` reads -5%.
Consider `COCCCn1c(COc2ccc(OC)cc2)n[nH]c1=O`, for which the “% Inhibition” value is given as 1%.
With `COc1cc(NC(=O)CN2C(=O)N[C@](C)(c3ccc4c(c3)OCCO4)C2=O)c(OC)cc1Cl` the figure was 2%.
`CCCN1CCC(NCc2ccc(-c3cccc(Cl)c3Cl)o2)CC1`: the “% Inhibition” value came to 65%.
The result for `CCN1CCN(C(=O)c2ccccc2N2CCC(NC(=O)c3cccc(Br)c3)CC2)CC1` reads 44%; that for `O=C(Cc1c[nH]c2ccccc12)N[C@H]1CCS(=O)(=O)C1`, -4%; that for `C=CCC(N)(CC=C)c1ccc(C)cc1`, -6%.
Take `CC(NCC(O)Cn1c(-c2ccccc2)c(-c2ccccc2)c2ccc3ccccc3c21)c1ccccc1` (centres undefined): the “% Inhibition” value is on record as 88%.
The result for `Cc1cc(CN(C)Cc2nccn2C)ccc1N1CCCCC1` reads -1%; that for `CC(C)Cc1cc(C(=O)N2CCc3c(C#N)cccc32)cc(O)n1`, -8%; that for `CCCCNC(=O)Nc1cccc(C#CCN)n1`, -2%.
Consider `C[C@H](Nc1nc(N2CCCCC2)nc2ccccc12)c1ccccc1`, for which the “% Inhibition” value is on record as -1%.
`CCCN1C(=O)c2ccccc2N2C(=O)CC[C@@]12C(=O)Nc1ccc(OC)cc1`: the “% Inhibition” value is recorded as 92%.
The result for `Cc1nc([C@@H]2CCCN2c2nc(C3CCCC3)ns2)no1` reads -6%; that for `Cc1nn(C)c2c(N3CCOCC3)nc(C3CC3)nc12`, -8%.
The result for `O=C(Nc1[nH]c(=O)ncc1F)c1cc(F)c(F)cc1Br` reads 95%; that for `Oc1cccc(CN2CCC3(CC2)C[C@H](c2ccccc2)CN(C2CC2)C3)c1`, 31%.
With `Cc1cccc(NC(=O)c2cc(C)nc3c2c(C)nn3-c2ccc(F)cc2)c1` the figure was -2%; with `CC[C@H]1Cn2c(C(=O)NCc3ccc4c(c3)OCO4)cc3c(Cl)ccc(c32)O1`, -11%; with `O=C(Nc1c(S(=O)(=O)c2ccccc2)c2nc3ccccc3nc2n1CCc1ccccc1)c1ccc(Cl)cc1`, 102%.
On to `Cc1nn(-c2ncc(C(F)(F)F)cc2Cl)c(=O)n1-c1cccc(F)c1`, for which the “% Inhibition” value amounted to -4%.
For `Cn1cccc1C(=O)NC1CCN(c2ccc(Cl)c(C#N)n2)CC1`, the “% Inhibition” value is listed as -5%.
With `Cc1ccc(NC(=O)NC(=O)Cn2ccc(=O)c3sccc32)cc1C` the figure was 0%.
With `Cc1c(C(=O)NCCc2ccc(Cl)cc2)oc2ccc3c(c12)[C@@H](O)CC(C)(C)O3` the figure was 4%; with `COc1ccccc1N1CCN(C(=O)c2nnn(-c3ccccc3Cl)c2-c2cccnc2)CC1`, -2%; with `C[C@H](C(=O)NCC1CCN(Cc2ccccc2F)CC1)C1CCOCC1`, -6%.
`Cc1c(C2=NO[C@H]3C(=O)N(c4ccc5ccccc5c4)C(=O)[C@@H]23)cnn1C`: the “% Inhibition” value is given as 0%.
Regarding `Cc1cc(=O)n(CC(=O)Nc2ccc(Cl)c(C(F)(F)F)c2)c(-c2ccc(F)cc2)n1`, the “% Inhibition” value was -6%.
The result for `Cn1nc(-c2nc(-c3ccc(F)cc3)no2)c2c1CCN(C(=O)c1cccc(Cl)c1)C2` reads -5%.
With `Cc1cc(-c2cc(O)cc(CC[C@H]3CCCCN3)c2)ccn1` the figure was 79%; with `CS(=O)(=O)n1c(CCCc2ccccc2)nc2ccccc21`, 1%.
With `O=C(C[C@H]1CCC(=O)N(Cc2ccccc2)CC1)NC1CCN(Cc2ccccc2)CC1` the figure was -1%.
For `Cc1ccc(C(=O)Nc2ccc(N3CCN(CCC#N)CC3)cc2C(=O)O)cc1`, the “% Inhibition” value is -12%.
As for `CC1=C(C(=O)Nc2cccc(Cl)c2)[C@H](c2csnn2)NC(=O)N1`, the “% Inhibition” value is -20%.
The result for `COc1cccc2nc(C[C@H]3CN(CC(C)C)CC[C@H]3CC(=O)O)[nH]c12` reads -9%; that for `COc1cc(N)ccc1OCC(F)F`, 2%; that for `COC[C@H](NC(=O)c1cccc(F)c1Cl)C(N)=O`, -8%.
The result for `CN(C)C(=O)c1cc2c(s1)CC[C@H](C(=O)NCCN1CCOCC1)C2` reads 6%; that for `O=c1c2ccccc2nnn1-c1ncc(C(F)(F)F)cc1Cl`, -9%.
The result for `O=C(c1ccccc1OCC1CC1)N1CC(O)C1` reads -5%; that for `O=C(CN1CCC[C@H]1C1CCCC1)NCC1CCCCC1`, 27%.
In the case of `COc1nn(C)cc1C(=O)N1CCC[C@H](Oc2cccnn2)C1`, the “% Inhibition” value is 1%.
Consider `Cc1c(CCNC(=O)NCC2CC23CCc2ccccc23)cnn1C` (centres undefined), for which the “% Inhibition” value is -4%.
For the molecule `Cc1cc(C)n2cc(COC(=O)Cn3c(C)cc4ccccc43)nc2n1`, the “% Inhibition” value came to -2%.
With `Cc1ccc(-c2cn3c4ccccc4nc3n2CCN2CCN(C)CC2)cc1` the figure was 2%; with `O=C(Nc1nc2ccc(F)cc2s1)c1cccc2c(Br)cccc12`, -1%; with `Cc1cc2c(cc1C)[C@H](C(=O)Nc1cc(C(N)=O)ccc1Cl)CO2`, -1%.
The result for `O=C(Nc1ccc(N2CCOCC2)cc1)Nc1ccc(F)cc1F` reads 1%; that for `CNc1nc(N2C[C@H](C)[C@@](O)(C3CC3)C2)nc2c1CCC2`, -11%.
The result for `COc1ccc(CNCc2ccc(C)cc2)cc1Cn1ccnc1` reads 42%; that for `O[C@@H](Cc1ccc2ccccc2n1)c1ccccc1`, -5%.
Take `COc1ccc(CNC(=O)N2C[C@H](C)OC3(CCCCC3)C2)cc1OC(F)F`: the “% Inhibition” value is listed as -8%.
As for `Cc1ccc(NCc2ncccn2)cc1OCC1CCCCC1`, the “% Inhibition” value is 1%.
On to `CCc1nc2cc(N3CCC(C(=O)Nc4ccc5c(c4)OCO5)CC3)cnc2nc1CC`, for which the “% Inhibition” value stood at 61%.
For the molecule `COc1ccc(C)cc1-n1ccc(C(=O)N2CCCc3c(C(N)=O)cccc32)n1`, the “% Inhibition” value is on record as -11%.
The result for `COc1cccc(N2C(=O)N[C@H](C)C2=O)c1` reads 8%; that for `CC[C@H]1C(=O)NCCN1C(=O)c1cc(C)n[nH]1`, 7%.
With `O=C(Nc1nc2cccc(Cl)c2o1)c1cccc(F)c1` the figure was 92%; with `Cc1ccc(-c2n[nH]c(NC(=O)Nc3ccc(F)c(S(=O)(=O)NC4CC4)c3)c2C)o1`, -9%; with `Cc1nn(C)c(Oc2cccc(F)c2)c1NC(=O)CC(C)C`, 8%.
Take `Cc1cccc(NC(=O)[C@@H](C#N)C(=O)c2ncoc2C)c1`: the “% Inhibition” value is reported as -14%.
With `COc1ccc(-n2c(C)nn(Cc3ccccc3)c2=O)cc1` the figure was -11%.
For `Cc1nsc2ncc(C(=O)N3CCC(C)CC3)c(N3CCC(C(=O)Nc4cc(F)ccc4F)CC3)c12`, the “% Inhibition” value is reported as 60%.
Consider `O=C(c1ccccc1)n1c(=O)n(C(=O)c2ccccc2)c2ccccc21`, for which the “% Inhibition” value was determined as 6%.
As for `CCOC(=O)COc1cc(N)c(F)cc1Cl`, the “% Inhibition” value came out at -10%.
With `CCOC(=O)c1cnc(N2CCCC2)nc1C1CCN(C(=O)OC(C)(C)C)CC1`, the “% Inhibition” value is -2%.
With `Cc1cnccc1NCCNCc1cccc(O)c1Cl` the figure was 88%.
As to `O=C(Cc1ccc(Cl)cc1Cl)N1CCc2[nH]nc(C(=O)N3CCN(c4ccccc4)CC3)c2C1`, the “% Inhibition” value is given as -1%.
As for `Cc1cc2c(OC[C@@H](O)CN3CCOCC3)cccc2[nH]1`, the “% Inhibition” value is given as -13%.
With `CCC1CN2CCCC2CN1C(=O)Nc1nc2ccccc2s1` (centres undefined) the figure was -1%; with `Cc1cc(C(=O)NCc2ccncc2)no1`, -11%; with `O=C(CN1CCCCCC1)Nc1ccc(OCc2ccccc2)cc1`, 0%.
With `CC[C@@H](CO)NCc1cc(Br)ccc1OC` the figure was -11%; with `COC(=O)c1ncn(CNC2(c3ccc(Cl)cc3)CCCC2)n1`, 6%; with `O=C(CN1C=CCC=C1c1nc(-c2ccc(Br)cc2)cs1)c1ccccc1`, 35%.
Consider `Cc1onc(C(=O)N2CCC3(CC2)CC[C@]3(C)O)c1Cn1cccn1`, for which the “% Inhibition” value was -6%.
With `CC(C)(C)OC(=O)N1CCCC(C(O)C(F)(F)F)C1` (centres undefined) the figure was 6%.
The result for `Nc1nc(C2CC(N)C2)cc(N2CCC(Oc3ccccc3Cl)CC2)n1` (centres undefined) reads 51%; that for `O=C(Nc1ccncc1)c1ccc2ccccc2n1`, 0%.
The result for `CC(C)(C)OC(=O)N1CCC2(CC1)NN=C1C=C(N3CCN(c4ccccc4F)CC3)N=CN12` reads -8%; that for `Cc1ccc([C@H]2C=NN(c3ccc(Br)cc3)C2=O)cc1`, 20%; that for `Cc1nnc2ccc(S(=O)(=O)N(Cc3ccccc3F)c3cc(F)cc(F)c3)cn12`, -5%.
`O=c1nc2n(nc1-c1ccccc1)C1(CCC1)Nc1ccccc1-2`: the “% Inhibition” value is 74%.
With `Cc1cccc(C)c1NC(=O)c1cc(-c2cccc3ccccc23)[nH]n1` the figure was 2%; with `CC(C)c1cc(=O)[nH]c(-n2nc(C3CC3)cc2NC(=O)COc2ccc3ccccc3c2)n1`, 70%; with `CCN1CCN(c2cccc(NC(=O)c3cc(F)cc4c(=O)c5cc(F)ccc5[nH]c34)c2)CC1`, 97%.
With `Cc1cnc(NC(=O)C(=O)N2CCC[C@H](n3cccn3)C2)s1` the figure was -4%; with `Clc1ccc(Cn2cc(CNCCCn3ccnc3)c3ccccc32)c(Cl)c1`, 98%.
